High-throughput results as filed in PubChem BioAssay.
KCNQ2 inh: rat KCNQ2 potassium channel inhibitors, primary screen, cell-based, CHO-K1, FluxOR thallium flux, B-score; Potassium voltage-gated channel subfamily KQT member 2 (Rattus norvegicus), O88943; B-score at 10 µM; 20 min; stronger effect = lower value; 1.1% of 310,000 active;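 active means fluorescence ratio B-score at most minus 3 library SDs, with starting brightness B-score within 2 library SDs, cut at about -5.5 in these data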
Target sequence (O88943 whole entry, looked up): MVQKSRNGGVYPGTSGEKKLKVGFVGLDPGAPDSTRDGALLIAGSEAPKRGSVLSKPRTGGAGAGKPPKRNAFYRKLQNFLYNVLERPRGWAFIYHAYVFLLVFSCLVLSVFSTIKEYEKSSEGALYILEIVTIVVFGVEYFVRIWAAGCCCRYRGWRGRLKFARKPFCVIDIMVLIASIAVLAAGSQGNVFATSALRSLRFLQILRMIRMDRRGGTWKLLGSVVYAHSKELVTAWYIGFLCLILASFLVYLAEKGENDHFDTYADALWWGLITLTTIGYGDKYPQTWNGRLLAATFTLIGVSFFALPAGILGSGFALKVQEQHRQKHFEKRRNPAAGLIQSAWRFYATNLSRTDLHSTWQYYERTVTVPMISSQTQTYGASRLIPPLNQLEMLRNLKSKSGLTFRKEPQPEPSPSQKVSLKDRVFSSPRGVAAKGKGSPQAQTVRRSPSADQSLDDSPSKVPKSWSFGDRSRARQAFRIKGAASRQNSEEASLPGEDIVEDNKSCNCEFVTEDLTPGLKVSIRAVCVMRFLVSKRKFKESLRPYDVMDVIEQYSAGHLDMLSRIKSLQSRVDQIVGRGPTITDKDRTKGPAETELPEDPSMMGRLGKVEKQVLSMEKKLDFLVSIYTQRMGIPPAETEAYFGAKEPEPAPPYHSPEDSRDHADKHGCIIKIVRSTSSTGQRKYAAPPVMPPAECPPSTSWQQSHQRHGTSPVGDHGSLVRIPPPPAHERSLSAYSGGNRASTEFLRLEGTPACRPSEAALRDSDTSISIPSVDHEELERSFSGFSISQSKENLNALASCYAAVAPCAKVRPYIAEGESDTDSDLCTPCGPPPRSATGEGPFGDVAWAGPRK
KCNQ2 enhance: potentiators of rat KCNQ2 potassium channel | Potassium voltage-gated channel subfamily KQT member 2 (Rattus norvegicus), O88943 | CHO-K1 KCNQ2, FluxOR thallium flux fluorescence; stronger effect = higher value | B-score at 10 µM | 0.54% of 310,000 active | AID 2239, 2010;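 active means fluorescence ratio B-score at least 3 SD of library B-scores, with initial fluorescence B-score within 3 of them, cut at about 5.3 in these data; same plate scores as AID 2156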;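 further: B-score of peak minus minimum over baseline fluorescence ratio after K+ and Tl+ stimulus; positive B-score means potentiation of KCNQ2 with more thallium influx and brighter signal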
KCNQ2 inh conf: rat KCNQ2 potassium channel inhibitors, confirmation, cell-based, thallium flux. KCNQ2-expressing cells, inhibition; stronger effect = lower value. 57% of 1,000 active. activity change, negative = inhibition, % at 10 µM. shares compounds with KCNQ2 inh
KCNQ1 spec: human KCNQ1 channel inhibition, counter-screen for KCNQ2 inhibitor project, cell-based, FluxOR thallium flux. shares compounds with KCNQ2 inh. KCNQ1-expressing cells, FluxOR thallium flux fluorescence; stronger effect = lower value. activity change, negative = inhibition, % at 10 µM. 15% of 1,000 active;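 active means activity change at least 3 SD of negative controls below their mean in both duplicate wells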;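 further: CHO cells stably transfected with KCNQ1 and depolarized by potassium stimulus; peak minus minimum fluorescence over baseline after thallium addition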
CHO Tl ctr: thallium flux change in parental CHO cells, counter-screen for KCNQ2 inhibitor project. AID 493029, 2011. activity change, % at 10 µM. 14% of 1,000 active. shares compounds with KCNQ2 inh. stronger effect = lower value
KCNQ2 patch conf: rat KCNQ2 channel inhibitors, confirmation, cell-based, automated patch clamp, single concentration; shares compounds with KCNQ2 inh; KCNQ2-expressing cells, automated patch clamp current; calls only at 10 µM; 49% of 550 active; AID 588531, 2011
Each line names hits and unclear results; the compound was inactive in the other large screens (follow-up assays come after a bar, where shown). A selection: hits, their analogues and other compounds. The true share with any hit is near 1.6%. Unless noted, how the calls were made is not given here.

CCCn1c(CNC(=O)Cc2ccccc2)nc2ccccc21	KCNQ2 inh -6.7 | KCNQ2 inh conf inactive | KCNQ1 spec inactive | CHO Tl ctr inactive
C[C@@H]1CC[C@H](O)/C=C/C(=O)O[C@H](C)CC[C@H](O)/C=C/C(=O)O1	none
CC(C)c1ccc(C(=O)N/N=C/c2cccc(Cl)c2Cl)cc1	KCNQ2 inh -9.53 | KCNQ2 inh conf inactive | KCNQ1 spec inactive | CHO Tl ctr inactive
Cc1ccnc(N2CCN(C(=O)CSc3nc4ccccc4nc3N3CCC(C)CC3)CC2)c1	none (no result: KCNQ2 enhance)
COc1ccc(CNc2cccc(C)n2)c(O)c1	none (no result: KCNQ2 enhance)
Cc1cccc(CCNC(=O)CNS(=O)(=O)c2ccc3nc(C)sc3c2)c1	none (no result: KCNQ2 enhance)
Cc1ccc(NC(=O)C(NC2CCCc3ccccc32)c2ccccc2)cc1Cl (stereo not given)	KCNQ2 inh -8.9 | KCNQ2 inh conf inactive | KCNQ1 spec inactive | CHO Tl ctr inactive
CCOC(=O)CNc1c(-c2ccccc2)nc2ccc(Cl)cn12	KCNQ2 inh -7 | KCNQ2 inh conf -32% | KCNQ1 spec inactive | CHO Tl ctr inactive | KCNQ2 patch conf active
COc1cc2cc(C(c3nnnn3C3CCCCC3)N(C)C3CCCCC3)c(=O)[nH]c2cc1OC (stereo not given)	KCNQ2 inh -11 | KCNQ2 inh conf inactive | KCNQ1 spec inactive | CHO Tl ctr inactive
Cc1c(C)n(Cc2ccc(F)cc2)c2ccc(C(=O)N3CCN(c4ccccn4)CC3)cc12	none (no result: KCNQ2 enhance)
CC(=O)Oc1c(C)cc(Cl)cc1C(=O)Nc1ccc([N+](=O)[O-])cc1Cl	none
CCOC(=O)c1c(N)sc2c(OCC)c(Br)ccc12	none
COc1cc(C(=O)NCC(c2cccs2)N2CCc3ccccc32)cc(OC)c1OC (stereo not given)	KCNQ2 inh -8.7 | KCNQ2 inh conf inactive | KCNQ1 spec inactive | CHO Tl ctr inactive
COc1cc(S(=O)(=O)N2CCOCC2)ccc1NC(=O)COC(=O)CC12CC3CC(CC(C3)C1)C2	none (no result: KCNQ2 enhance)
Cc1ccc(S(=O)(=O)NCC2CCC(C(=O)NCc3cccnc3)CC2)cc1 (stereo not given)	none
CC(=O)NC(CC(=O)N1CCCC1)c1ccccc1 (stereo not given)	none (no result: KCNQ2 enhance)
CNS(=O)(=O)c1cc(C(=O)OCC(=O)NC2CCCc3ccccc32)ccc1Cl (stereo not given)	none (no result: KCNQ2 enhance)
COc1ccc(NC(=O)c2ccccc2NC(=O)c2ccccc2)cc1	none
Cc1onc(-c2ccccc2)c1C(=O)NC(=S)Nc1sc2c(c1C#N)CCCC2	none
CCOc1cc(CNCc2cccs2)cc(Br)c1OCC	none (no result: KCNQ2 enhance)
CSCCC(NC(=O)COc1ccccc1)C(=O)N1CCCC(C(F)(F)F)C1 (stereo not given)	KCNQ2 inh -7 | KCNQ2 inh conf inactive | KCNQ1 spec inactive | CHO Tl ctr inactive
O=C(CCN1CCc2ccccc2C1)c1ccc2c(c1)OCCO2	KCNQ2 inh -8.3 | KCNQ2 inh conf -16% | KCNQ1 spec inactive | CHO Tl ctr inactive | KCNQ2 patch conf active
O=C(CC(NC(=O)c1ccccc1Cl)c1ccccc1)NCCc1ccc(Cl)cc1 (stereo not given)	none (no result: KCNQ2 enhance)
Cc1cc(C(=O)NCc2ccccc2Cl)c2ccccc2n1	KCNQ2 inh -7.2 | KCNQ2 inh conf -22% | KCNQ1 spec inactive | CHO Tl ctr inactive | KCNQ2 patch conf inactive
Cc1cc(NC(=O)Nc2cccc(Cl)c2)n(-c2ccccc2)n1	none
CN(C(=O)COc1ccc(Cl)cc1Br)C1CCCCC1	KCNQ2 inh -7.75 | KCNQ2 inh conf -30.5% | KCNQ1 spec inactive | CHO Tl ctr inactive | KCNQ2 patch conf active
CCOc1ccccc1NC(=O)CSc1nc(=O)n(CCN2CCOCC2)c2c1CCCC2	none
CCCCn1c(N)c(N(CCC(C)C)C(=O)C2CCCN(C(=O)c3ccc(Cl)cc3)C2)c(=O)[nH]c1=O (stereo not given)	none (no result: KCNQ2 enhance)
Cc1ccc(SCC(=O)Nc2ccc(N3CCOCC3)cc2)c(C)c1	none
Cc1cc(C)cc(NC(=O)CCc2c(C)nn(-c3ccc(N4CCOCC4)nn3)c2C)c1	none
O=C(c1cc(-c2ccco2)on1)N1CCN(C(c2ccccc2)c2ccccc2)CC1	KCNQ2 inh -7.7 | KCNQ2 inh conf -29% | KCNQ1 spec inactive | CHO Tl ctr inactive | KCNQ2 patch conf inactive
Cc1ccc(NC(=O)c2cc(C)nc3ccccc23)c(Br)c1	KCNQ2 inh -6.7 | KCNQ2 inh conf inactive | KCNQ1 spec inactive | CHO Tl ctr inactive
c1ccc(CN2CCOCCOCCOCCOCC2)cc1	none (no result: KCNQ2 enhance)
Cc1nc(N2CCN(Cc3ccc4c(c3)OCO4)CC2)nc2c1C(=O)CC(c1ccco1)C2 (stereo not given)	none (no result: KCNQ2 enhance)
CC(C)=CCc1cc([C@@H]2CC(=O)c3ccc(O)c(CC=C(C)C)c3O2)ccc1O	KCNQ2 inh -9.02 | KCNQ2 inh conf inactive | KCNQ1 spec inactive | CHO Tl ctr inactive
Cc1ncsc1C(=O)N1CCCC(CNS(=O)(=O)c2cccs2)C1 (stereo not given)	none
COCC(C)NC(C(=O)Nc1ccc(C)c(Cl)c1)c1ccccc1 (stereo not given)	KCNQ2 inh -6.8 | KCNQ2 inh conf inactive | KCNQ1 spec inactive | CHO Tl ctr inactive
O=c1cc(-c2ccccc2)nc(/C=C/c2ccccc2)[nH]1	none
CC(C)(C)n1nc2c(c1NC(=O)c1c(F)cccc1F)CS(=O)(=O)C2	none
Cc1ccccc1NC(=O)c1ccccc1N(C)S(=O)(=O)c1ccccc1	KCNQ2 inh -7.6 | KCNQ2 inh conf -20% | KCNQ1 spec inactive | CHO Tl ctr inactive | KCNQ2 patch conf active
COCCC(=O)N1CCC(Oc2ccc(C(=O)NC3CCOC(C)(C)C3)cc2)CC1 (stereo not given)	none
Cc1[nH]n(-c2nc(-c3cccc([N+](=O)[O-])c3)cs2)c(=O)c1C	none (no result: KCNQ2 enhance)
Cc1cc(C)c2[nH]c(O)c(N=NC3=NC(=O)CS3)c2c1	none
N=c1c2c(-c3ccccc3)c(-c3ccccc3)oc2ncn1CCN1CCOCC1	none (no result: KCNQ2 enhance)
Cc1ccc(N=C2CCCN2Cc2ccccc2)c(C#N)c1	KCNQ2 inh -9 | KCNQ2 inh conf -47% | KCNQ1 spec -43% | CHO Tl ctr -34% | KCNQ2 patch conf active
CCCNC(=O)c1ccccc1NC(=O)CN(c1ccccc1)S(=O)(=O)N(C)C	none (no result: KCNQ2 enhance)
COC1CCN(C(=O)c2ccc3oc(C(C)C)nc3c2)CC1	none
COc1ccc(O)c(C(=O)c2cc(C(=O)NCCc3ccccc3)c(=O)n(CCc3ccccc3)c2)c1	none (no result: KCNQ2 enhance)
O=C(O)COc1c(-c2ccco2)oc2ccccc2c1=O	none
N[C@@H](Cc1cc(I)c(Oc2ccc(O)c(I)c2)c(I)c1)C(=O)O	none
O=C(Nc1ccc(S(=O)(=O)N2CCCCC2)cc1)C1CCCO1 (stereo not given)	none (no result: KCNQ2 enhance)
COc1ccc(CNC(=O)Cn2ccc3cc(S(=O)(=O)N4CCCC4)ccc32)cc1OC	none
COc1ccc2cc(C(c3nnnn3CCc3ccccc3)N3CCCC(C)C3)c(=O)[nH]c2c1 (stereo not given)	KCNQ2 inh -8.6 | KCNQ2 inh conf -35% | KCNQ1 spec inactive | CHO Tl ctr inactive | KCNQ2 patch conf active
O=C1CC(c2ccccc2)CC(O)=C1C=NCc1ccccc1Cl (stereo not given)	none (no result: KCNQ2 enhance)
